Among the data in ChEMBL document CHEMBL4513216, “Probing the Open Global Health Chemical Diversity Library for Multistage-Active Starting Points for Next-Generation Antimalarials” (ACS Infect Dis, 2020) are INHIBITION values, retold here.

The whole screen tested about 69,000 compounds, of which about 8,600 (12%) showed an effect of 50% or more. This is one part of a sample in which strong results are shown more often than they occur.

The test system of the test is Plasmodium berghei. The test is described as follows: Screen against P. berghei liver stage (PbLuc), transformed with Luciferase, at 10uM. Type of test: functional, HepG2. The following applies: tested at 10 uM.
For `CSc1nnc(CNC(=O)Nc2ccccc2Br)n1C`, the INHIBITION is on record as 19.8%. Under `O=C([C@H]1CCCO1)N1CCc2ncc(CN3CCOCC3)n2CC1` stands 22.9%. Under `Cc1cccc(C(=O)N2C[C@@H]3CC[C@H]2CN(S(=O)(=O)N(C)C)C3)n1` stands 18.2%; under `Cc1ccc(CNC(=O)Nc2nccs2)cn1`, -31.8%. The same measure for `COc1c(CNCc2ccnc(N3CCOCC3)c2)c(C)nn1C`: 19.4%. On to `CC(C)c1noc(CCC(=O)NC(C)c2nnc3n2CCC3)n1` (stereo not given), for which the INHIBITION came out at 20.6%.

Consider `Cc1ccc(CN2CC[C@@H]3OCCN(Cc4ccncc4)[C@H]3CC2)s1`, for which the INHIBITION was determined as 58.3%. Under `Cc1cc(N2CCC(Cc3cccnc3)CC2)ncn1` stands 39.7%; under `Cc1cc(NC(N)=O)ccc1C(=O)N(C)C`, 61%; under `CN(CC1(C)COC1)C(=O)c1cc(-c2cnn(C)c2)nc2ccccc12`, 9.7%. The same measure for `CC(C)c1nnc2n1CCN(C(C(N)=O)c1ccc(F)cc1)C2` (stereo not given): 20%; for `C[C@@H]1C[C@H]2CN(S(=O)(=O)c3ccc(F)cc3)C[C@H]2O1`: 24.8%; for `O=C(NCCOc1ccc2c(c1)OCO2)N1CCCC(CO)C1` (stereo not given): -27.8%. The same measure for `CCN1CCN(C(C)(C)CNc2nc(C)cc(C3CCC3)n2)CC1`: 9.52%.

For `COc1cccc2cc(CNCc3ccnc(N4CCCCC4)c3)oc12`, the INHIBITION is reported as -19.4%. As for `Cc1nc[nH]c1CN1CCOC(c2ccc(Cl)c(Cl)c2)C1` (stereo not given), the INHIBITION is 69.4%.

In the case of `CCc1nnc(CN(C)Cc2cccc(C(=O)Nc3cnn(C)c3)c2)o1`, the INHIBITION was found to be 28.7%. `COc1cccc2[nH]c(C(=O)N3CCNCC3C(N)=O)cc12` (stereo not given): the INHIBITION is on record as 12.285%. The same measure for `Cc1c(C(=O)NC2CCCOC2)nnn1-c1ccc(Cl)cc1F` (stereo not given): 55.5%. In the case of `COCCNC(=O)Nc1ccc(F)c(C(N)=O)c1`, the INHIBITION is reported as 39.8%. The same measure for `COCCNc1nc(-c2ccc(S(=O)(=O)N3CCCCC3)cc2)cs1`: -1.16%; for `O=c1ccc(-c2cccs2)nn1CN1CCOCC1`: -1.33%. Consider `CC(C)c1nnc(CN2CCCC3(CC2)CN(C)C(=O)O3)o1` (stereo not given), for which the INHIBITION was 23.9%. Under `CCOC(=O)C1(CCOC)CCCN(Cc2nccn2CC)C1` (stereo not given) stands 62.2%; under `Cc1nc2ccccc2n1CCNCc1cccc(O)c1`, -57.5%.

Take `O=C1CCCN1CC1CN(C(=O)N2CCOCC2)Cc2nccn2C1` (stereo not given): the INHIBITION is reported as 34.4%.

Take `Cc1c(C(=O)O)oc2ccc(I)cc12`: the INHIBITION is reported as 26.3%.

`CC1(c2nccs2)CCN(C(=O)CC2CCOCC2)CC1`: the INHIBITION was -1.25%. Under `O=C([C@H]1C[C@H]2OCC[C@H]2N(CCc2ccccc2)C1)N1CCCCO1` stands -0.569%; under `CN(C)CCNc1cc(-c2ccccc2C(N)=O)c2cc[nH]c2n1`, 15.8%; under `Nc1ncnc2c1ncn2[C@H]1CCN(Cc2ccsc2)CC[C@@H]1O`, 17.4%. Regarding `CCC(CO)N(Cc1ccsc1)Cc1cccc(O)c1` (stereo not given), the INHIBITION was determined as -60.8%. In the case of `CCO[C@H]1C[C@@H](O)C12CCN(C(=O)CCN1CCCC1=O)CC2`, the INHIBITION is recorded as 14.5%. Under `Cc1cc(NCCCNS(C)(=O)=O)nc2ccccc12` stands 62%; under `CNC(=O)CN1CCN(C(=O)c2ccn(C)c(=O)c2)CC1`, -7.31%; under `Cc1nc2cc(=O)[nH]n2c(C)c1CC(=O)NCCCc1ccccc1`, -4.3%. Consider `Cc1cc(C2CCC2)nc(N2CCC3(CCCN(C)C3=O)C2)n1` (stereo not given), for which the INHIBITION is listed as -14.3%. Turning to `CN1CCN(c2ccc(NCc3ccc(OC(F)(F)F)cc3)cn2)CC1`, the INHIBITION was found to be 83.2%. Under `C[C@H](O)CNc1cc(-c2cn[nH]c2)ncn1` stands 24.8%; under `O=C(CCC1CCCC1)N1CCCC(c2ncc3c(n2)CCNC3)C1` (stereo not given), 58.1%. Regarding `COCCCNC(=O)CN(C)C(=O)c1ccc(-n2cccc2)cc1O`, the INHIBITION is reported as 39.25%. Turning to `COc1nc(C)ccc1CNC(=O)NC(c1ncc(C)s1)C1CC1` (stereo not given), the INHIBITION was -21.1%. Under `CCOc1c(F)cccc1C(=O)N(C)CCc1ccccn1` stands 24.7%. `Fc1ccc(CC2CCN(Cc3cscn3)CC2)cc1`: the INHIBITION is 68.1%. The same measure for `Cc1ccc(CN2CCc3nnc(CN4CCCC4=O)n3CC2)s1`: 37.1%. The same measure for `Cc1noc(C)c1CN1C[C@@H](NC(=O)N(C)C)[C@H](C(C)C)C1`: -9.29%; for `Fc1cccnc1Oc1cc(F)c(CN2CCCC2)c(Cl)c1`: 60.9%. Under `O=C(CCN1CCCO1)N1CCCC(CO)(CCCc2ccccc2)C1` (stereo not given) stands -4.56%.

As to `Cc1nc(NCC(O)CN2CCCCCC2)c2c(C)nn(C)c2n1` (stereo not given), the INHIBITION is -30.3%. Under `CCn1cc(CN2C[C@@H]3CCCN3C[C@H]2CCSC)cn1` stands 35.2%; under `Cc1cc(CN2CCN(C(=O)NC(C)c3ccncc3)CC2)on1` (stereo not given), 14.9%; under `c1coc(CN2C[C@@H]3OCCN(CC4CCCO4)[C@@H]3C2)c1` (stereo not given in full), 41.6%. Under `CN(CCCOc1ccccc1Cl)C(=O)CN1CCCCCC1=O` stands 21.2%. For the compound `COc1ccc2c(ccn2CCN)c1`, the INHIBITION is 34.7%. The same measure for `COc1ccc(F)cc1C(=O)N1CCCC(CNS(C)(=O)=O)C1` (stereo not given): -38.7%. Under `COc1ccc(C(=O)N2CCC(Oc3cccc(C)c3)(C(=O)O)CC2)o1` stands 40.2%; under `CCN(CC1COc2ccccc2O1)C(=O)NCCCn1cncn1` (stereo not given), 10.17%.

As to `O=C(Cc1ccccn1)N1CCc2ncnc(NC3CCC3)c2CC1`, the INHIBITION is 38.5%.

Take `Cn1cc(CN2CCCC23CCN(C(=O)c2ccncc2)CC3)cn1`: the INHIBITION turned out to be 36.4%. Under `CCn1nc(C)c2c1cnn2CCNS(=O)(=O)c1cccs1` stands 60.7%.

Turning to `COc1ccc(C[C@H]2CN(Cc3ccoc3)CC[C@H]2OC)cc1`, the INHIBITION was 63.3%.

Regarding `CCc1noc(CN2CCN(C(=O)N(CC)CC)CC2)n1`, the INHIBITION is listed as -7.31%. The same measure for `COCCNc1ccc(CC2CCNC2)cn1` (stereo not given): -26.2%; for `COc1cc(CN2CCC(COCc3ccccc3)CC2)cc(OC)c1`: 33.7%. In the case of `O=C(Nc1ccccc1C(=O)NCCN1CCOCC1)c1ccco1`, the INHIBITION was 38.7%. The same measure for `COc1ccnc(N2CCN(C(=O)c3cccc(C#N)c3)CC2)n1`: 18.2%; for `CC(C)NC(=O)c1cccc(NC(=O)CCCc2nc(C(C)C)no2)c1`: -8.87%; for `Cn1ncc2c(NC3CN4CCC3CC4)nc(-c3ccncc3)nc21` (stereo not given): 53.2%. The same measure for `CN(C)c1nc2c(c(NCc3nnc4n3CCCCC4)n1)CCNC2`: 5.78%. The same measure for `NC(=O)c1ccnc(N2CCCC(CO)(Cc3ccc(F)cc3)C2)c1` (stereo not given): 43.5%; for `Oc1cc(C2CCCCN2Cc2cccs2)nc(-c2ccccn2)n1` (stereo not given): 86.3%; for `O=C(N[C@@H]1CCC[C@@H](N2CCOCC2)[C@@H]1O)c1ncccn1`: 36.4%.

On to `COc1cccc([C@H]2CN(C(=O)c3noc4c3CCCC4)C[C@@H]2N)c1`, for which the INHIBITION is 31.4%. Under `CNc1cc(C2CN(Cc3csc(C)n3)CCO2)nc(C)n1` (stereo not given) stands 41.2%. Under `Cc1ccc(CNC(=O)c2cc(NC(=O)C3CC3)n(C)n2)o1` stands -8.95%.

As for `CCn1cc(NC(=O)NCc2ccc3c(c2)OCO3)cn1`, the INHIBITION came to -25.9%.

Consider `CCc1[nH]ncc1C(=O)N1CCOC(c2nc(C)n[nH]2)C1` (stereo not given), for which the INHIBITION stood at 25.6%. Under `COc1ccc(C(=O)NCc2cc(N3CCOCC3)ncn2)o1` stands 8.11%; under `Cc1cc(-c2ccc(=O)n(CCNC(=O)C3CC3)n2)c(C)o1`, -21.2%. Under `O=C(CN1CCCC1c1noc(C2CC2)n1)N1CCc2ccccc21` (stereo not given) stands 7.08%. The same measure for `CS(=O)(=O)N[C@@H]1CN(C(=O)c2cccnc2)[C@@H]2CCCO[C@@H]21`: 56.7%; for `CC(C)(C)C(=O)NCCC(=O)N1CCC(Nc2cccnn2)CC1`: 41.5%.

With `O=C(c1ccnnc1)N1CCn2cc(CN3CCCCC3)nc2C1`, the INHIBITION was 41.6%.

Regarding `O=C(C1CCC2(CCN(Cc3cccnc3)CC2)CO1)N1CCCC1` (stereo not given), the INHIBITION was found to be 62%. Under `Cn1ncc2c1CCCC2NCc1cnc(-c2ccccc2)nc1` (stereo not given) stands 33%; under `Cc1cc(C2CCCN(CC(=O)Nc3nc4c(s3)CCC4)C2)n[nH]1` (stereo not given), 75.8%; under `COc1cc(N2CCC3(CCCN(C(=O)c4cnccn4)C3)C2)ncn1` (stereo not given), 10.6%. Under `CNC(=O)[C@@H]1C[C@H]2CN(Cc3nccs3)C[C@H]2N1C` stands 46.6%; under `CCNC(=O)NC(=O)CSC(C)c1ccccc1F` (stereo not given), -32.3%; under `CN1CCCC1c1nnc2n1CCN(S(=O)(=O)c1ccccc1Cl)CC2` (stereo not given), -12.252%.

With `Cc1nc2c(c(N[C@@H](CO)C(N)=O)n1)Cc1ccccc1OC2`, the INHIBITION was -13.4%. Under `CC(C)COC(C)C(=O)NCc1ccccc1Cn1ccnc1` (stereo not given) stands 32.3%. Under `CSCC[C@H](NC(=O)CCn1cc(C(C)=O)c2ccccc21)C(=O)O` stands -35.7%. Under `Cn1nc(C2CCNCC2)c2c(C(=O)NC3CC3)cc(C3CC3)nc21` stands 59.8%; under `Cc1n[nH]c(C2CN(C(=O)CCOCC(F)(F)F)CCO2)n1` (stereo not given), 13.6%. Regarding `CCn1cnnc1CNC(=O)N(C)Cc1cccc(OC(F)F)c1`, the INHIBITION is on record as 36.1%. Under `CN(C)C(=O)CC1CC2(CCN(CC3CC3)CC2)Oc2ccccc21` (stereo not given) stands -51.6%. The same measure for `CCN(CC1CCOC1)C(=O)Nc1ccc(OCC(F)(F)F)nc1` (stereo not given): -1.885%. The same measure for `Cc1ccc(OCC(=O)Nc2ccc(S(C)(=O)=O)cc2)cc1C`: 59.4%; for `O=C(NCC1CCC(c2nnc(-c3cccnc3)o2)CC1)C1CC1` (stereo not given): 50.8%; for `CCCOC(=O)N1CCC(c2nnc(Cn3cccn3)n2C2CC2)CC1`: -35.9%.

For `O=C(Cc1ccccc1)C1CCCN(Cc2cncn2C2CCCC2)C1` (stereo not given), the INHIBITION is recorded as 69%. As for `COc1ccc(C(=O)N2Cc3cc(C)ccc3OCC2CN(C)C)cc1` (stereo not given), the INHIBITION is 66.5%.

For `C[C@@H]1CN(C2Cc3ccccc3C2)CC[C@@]1(O)C1CCOCC1`, the INHIBITION amounted to 10.2%. Under `Cc1ccnc(C(Nc2nccc(-c3ccc(C)nc3C)n2)C2CC2)c1` (stereo not given) stands 41.3%.
